Reference: paper PMC12864922, “TDP-43 directly inhibits mRNA accumulation in neurites through modulation of mRNA stability”
Changes are numbered by the printed parent chain. Whole data set: some 9,900 sequences, median “r (bound/input frequency ratio)” near 0.7, cut for the highest 2% near 6.5. Many of the other results were omitted from the sample, so the highest values are more common in it than they were.

B1: ENSMUSG00000042529.274|Kcnj12 (ssRNA)
RNA: GGGAGUUCUACAGUCCGACGAUCGCUUCGAUAUCCGCAUGCUAGUGUGCUUACCUGCCACUCACCUCUCUAUCUAGUUGUCGAGUCUAGGGAAGGGCAGAGGGUGGGUCCUGGCCACUGGGUGCCACUGUGGGAGCCGGGGCACCUGUCAUUCUUUCUGAGUAGGUGGGCCUGUAUCCAGAGCAGGGUCUAGGGGCUCCUGCUCCCGGCUCAUCUCAGUGGCCUGAAGCAUUCAAAACUCUAGCCAGCCCCAUCCUCCUCCCUGCCAGAAUGGUCCAGUCCCUGGGCCCUGCUGGAGAGCAGCCUCUUGCGGUCGCACUAGUGUGGAAUUCUCGGGUGUCAAGG
B2: ENSMUSG00000004113.47|Cacna1b (ssRNA)
RNA: GGGAGUUCUACAGUCCGACGAUCGCUUCGAUAUCCGCAUGCUAGCUAUCACUGCACUUUGGGACUCAGCACUGGCGUCCGGGCGCGGCACAGCUACCACCACCCCGAUCAGGACCACUGGUGCUAGCUGCACCACGACCACCCAUGUACCAGCUCCAUGGGUGAGGGUUCCAGUUGAUGAGUUUUAUCAUCCGCUCUGGGCUGUGGGGUCACAGCCCUGGGAGGAGGGCCCUCACAUCUCGGCCUCUGUGGUGGAGGCUCCUGCUUCCCUCCCUCCCUCCCUUUUACACUGGAUAGACUAAUACUCUUGCGGUCGCACUAGUGUGGAAUUCUCGGGUGUCAAGG
B3: ENSMUSG00000004113.89|Cacna1b|48:52;211:215;227:232 (ssRNA)
RNA: GGGAGUUCUACAGUCCGACGAUCGCUUCGAUAUCCGCAUGCUAGACUAAUAAAGCCCUUUCUUAGAGGGACAUGGUUCUCUCUAUCCUCCACACAACUGCCUUCCUGGGUUCCAUGCCAGAUGUUGGAUCCUAAGCAGGAGGUAGCUGAGUUGAGAUGGACCCAGCAAAUCCAAAUCCUAUGUCAUGGCCUCCAGCAUCCAGGGUGGGUCCUUGGGACUUUUCUUAGGAGGGACUUUCUGAGCCUCGUGGAGACACACGUUUGUCCAAAACACACGCAUGGGAGAUAGGGUACCCCUGAAAGCCUCUUGCGGUCGCACUAGUGUGGAAUUCUCGGGUGUCAAGG
B4: ENSMUSG00000058297.451|Spock2 (ssRNA)
RNA: GGGAGUUCUACAGUCCGACGAUCGCUUCGAUAUCCGCAUGCUAAGCAAGCUUCGUGUUUCCUCAGGAGCAAGGUCACACAGGUCAGAUUAUUGUCGGUCCUGCGGGCCUCAUCCUUGAAUAAGCUGCCUGCCCAGUUCCUCCAUCCGUGUUCCUGCCUGCUCCCGUUCCCUUGUUGCGGGCAGGAGAGGUAGGGCUGUGUUGGAAAGAGUUCAACCAAAUUACGGCAGCACCACAUCUUGCCGAGCCCUGGAGCUGCCCUACUAAGAGCCUCCUUAGCCCUGGGUGCUGGGAAGGAUGGUGUACUCUUGCGGUCGCACUAGUGUGGAAUUCUCGGGUGUCAAGG
B5: ENSMUSG00000061578.871|Ksr2 (ssRNA)
RNA: GGGAGUUCUACAGUCCGACGAUCGCUUCGAUAUCCGCAUGCUAUUAGGUCAGAGGUAUCAAUACAUCUCCGGAAACAUCGUCACAGAUACCUAGAGGUACUUCAUUGAUCCCUUGAAAAGCAUGUCUUAAUUCUGUUAAGAUGUCAAUCAAGAUUACACAUCUCACUGCUUCACAGGCCAUCAGGGCCCCAUUCUGAGGUCCUGGGACACUACCCAAACCCUAGCACUCUCCCAGUGACUCUCCUAUGAGUACAUAUGCCAUCCUGCUUCCUUUGUGGCAAAACCCUGGGUCACCCAGAGACACUCUUGCGGUCGCACUAGUGUGGAAUUCUCGGGUGUCAAGG
B6: ENSMUSG00000058297.473|Spock2|21:25 (ssRNA)
RNA: GGGAGUUCUACAGUCCGACGAUCGCUUCGAUAUCCGCAUGCUAGCGGGCAGGAGAGGUAGGGCACACAUGGAAAGAGUUCAACCAAAUUACGGCAGCACCACAUCUUGCCGAGCCCUGGAGCUGCCCUACUAAGAGCCUCCUUAGCCCUGGGUGCUGGGAAGGAUGGUGUACGUUGGGGAAGUUUGAGGUUGGAGAGAGUAAAUGUGCCUUGAGAGACCACUCAGAGGUCCCAGGAGGAACGGGGGCGGGGCUUAGCCUGGGAGUUCUGGCAGGAGGCAAAGUUGGUGAGAGUCCUGGGACAUCUCUUGCGGUCGCACUAGUGUGGAAUUCUCGGGUGUCAAGG
B7: ENSMUSG00000058297.471|Spock2 (ssRNA)
RNA: GGGAGUUCUACAGUCCGACGAUCGCUUCGAUAUCCGCAUGCUACGUUCCCUUGUUGCGGGCAGGAGAGGUAGGGCUGUGUUGGAAAGAGUUCAACCAAAUUACGGCAGCACCACAUCUUGCCGAGCCCUGGAGCUGCCCUACUAAGAGCCUCCUUAGCCCUGGGUGCUGGGAAGGAUGGUGUACGUUGGGGAAGUUUGAGGUUGGAGAGAGUAAAUGUGCCUUGAGAGACCACUCAGAGGUCCCAGGAGGAACGGGGGCGGGGCUUAGCCUGGGAGUUCUGGCAGGAGGCAAAGUUGGUGAGACUCUUGCGGUCGCACUAGUGUGGAAUUCUCGGGUGUCAAGG
B8: ENSMUSG00000058297.473|Spock2 (ssRNA)
RNA: B6 RNA with A64U, C65G, A66U, C67G, A68U
B9: ENSMUSG00000058297.468|Spock2 (ssRNA)
RNA: GGGAGUUCUACAGUCCGACGAUCGCUUCGAUAUCCGCAUGCUACGUGUUCCUGCCUGCUCCCGUUCCCUUGUUGCGGGCAGGAGAGGUAGGGCUGUGUUGGAAAGAGUUCAACCAAAUUACGGCAGCACCACAUCUUGCCGAGCCCUGGAGCUGCCCUACUAAGAGCCUCCUUAGCCCUGGGUGCUGGGAAGGAUGGUGUACGUUGGGGAAGUUUGAGGUUGGAGAGAGUAAAUGUGCCUUGAGAGACCACUCAGAGGUCCCAGGAGGAACGGGGGCGGGGCUUAGCCUGGGAGUUCUGGCAGCUCUUGCGGUCGCACUAGUGUGGAAUUCUCGGGUGUCAAGG
B10: ENSMUSG00000058297.470|Spock2 (ssRNA)
RNA: GGGAGUUCUACAGUCCGACGAUCGCUUCGAUAUCCGCAUGCUAUGCUCCCGUUCCCUUGUUGCGGGCAGGAGAGGUAGGGCUGUGUUGGAAAGAGUUCAACCAAAUUACGGCAGCACCACAUCUUGCCGAGCCCUGGAGCUGCCCUACUAAGAGCCUCCUUAGCCCUGGGUGCUGGGAAGGAUGGUGUACGUUGGGGAAGUUUGAGGUUGGAGAGAGUAAAUGUGCCUUGAGAGACCACUCAGAGGUCCCAGGAGGAACGGGGGCGGGGCUUAGCCUGGGAGUUCUGGCAGGAGGCAAAGUUGCUCUUGCGGUCGCACUAGUGUGGAAUUCUCGGGUGUCAAGG
B11: ENSMUSG00000058297.472|Spock2 (ssRNA)
RNA: GGGAGUUCUACAGUCCGACGAUCGCUUCGAUAUCCGCAUGCUACUUGUUGCGGGCAGGAGAGGUAGGGCUGUGUUGGAAAGAGUUCAACCAAAUUACGGCAGCACCACAUCUUGCCGAGCCCUGGAGCUGCCCUACUAAGAGCCUCCUUAGCCCUGGGUGCUGGGAAGGAUGGUGUACGUUGGGGAAGUUUGAGGUUGGAGAGAGUAAAUGUGCCUUGAGAGACCACUCAGAGGUCCCAGGAGGAACGGGGGCGGGGCUUAGCCUGGGAGUUCUGGCAGGAGGCAAAGUUGGUGAGAGUCCUGCUCUUGCGGUCGCACUAGUGUGGAAUUCUCGGGUGUCAAGG
B12: ENSMUSG00000058297.470|Spock2|39:43 (ssRNA)
RNA: B10 RNA with U82A, G83C, U84A, G85C, U86A
B13: ENSMUSG00000058297.474|Spock2 (ssRNA)
RNA: GGGAGUUCUACAGUCCGACGAUCGCUUCGAUAUCCGCAUGCUAAGGAGAGGUAGGGCUGUGUUGGAAAGAGUUCAACCAAAUUACGGCAGCACCACAUCUUGCCGAGCCCUGGAGCUGCCCUACUAAGAGCCUCCUUAGCCCUGGGUGCUGGGAAGGAUGGUGUACGUUGGGGAAGUUUGAGGUUGGAGAGAGUAAAUGUGCCUUGAGAGACCACUCAGAGGUCCCAGGAGGAACGGGGGCGGGGCUUAGCCUGGGAGUUCUGGCAGGAGGCAAAGUUGGUGAGAGUCCUGGGACAUCUUACCCUCUUGCGGUCGCACUAGUGUGGAAUUCUCGGGUGUCAAGG
B14: ENSMUSG00000058297.469|Spock2 (ssRNA)
RNA: GGGAGUUCUACAGUCCGACGAUCGCUUCGAUAUCCGCAUGCUACCUGCCUGCUCCCGUUCCCUUGUUGCGGGCAGGAGAGGUAGGGCUGUGUUGGAAAGAGUUCAACCAAAUUACGGCAGCACCACAUCUUGCCGAGCCCUGGAGCUGCCCUACUAAGAGCCUCCUUAGCCCUGGGUGCUGGGAAGGAUGGUGUACGUUGGGGAAGUUUGAGGUUGGAGAGAGUAAAUGUGCCUUGAGAGACCACUCAGAGGUCCCAGGAGGAACGGGGGCGGGGCUUAGCCUGGGAGUUCUGGCAGGAGGCACUCUUGCGGUCGCACUAGUGUGGAAUUCUCGGGUGUCAAGG
B15: ENSMUSG00000058297.472|Spock2|27:31 (ssRNA)
RNA: B11 RNA with U70A, G71C, U72A, G73C, U74A
B16: ENSMUSG00000058297.474|Spock2|15:19 (ssRNA)
RNA: B13 RNA with U58A, G59C, U60A, G61C, U62A
B17: ENSMUSG00000058297.471|Spock2|33:37 (ssRNA)
RNA: B7 RNA with U76A, G77C, U78A, G79C, U80A

Target: TDP-43 (Homo sapiens, UniProt Q13148 1-414)
Assay: RNA Bind-n-Seq with designed 260-mer pool; 25 mM Tris-HCl, 150 mM KCl, 3 mM MgCl2, BSA (printed 500 mg/mL), 20 units/mL SUPERase IN; pH not stated; 500 nM RNA pool, 1 h, 4 C; TDP-43 5, 50, 500 nM; high values mean tight binding
Details: protein: recombinant; tags: SBP (GST cleaved off with PreScission; pGEX-GST-SBP)
Method in brief: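 Duplicate measurements used two independent batches of recombinant SBP-tagged TDP-43, which was captured on streptavidin beads at 5, 50 or 500 nM. The beads were incubated with 500 nM of an in vitro-transcribed 260-nt 3′ UTR oligo pool for 1 h at 4 °C in 25 mM Tris-HCl, 150 mM KCl, 3 mM MgCl2, BSA and SUPERase IN. After washing, biotin elution, reverse transcription, PCR amplification and sequencing, binding was expressed as R: each oligo's normalized read abundance in the bound sample over its abundance in input.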

Sequence of TDP-43 (Q13148 whole entry): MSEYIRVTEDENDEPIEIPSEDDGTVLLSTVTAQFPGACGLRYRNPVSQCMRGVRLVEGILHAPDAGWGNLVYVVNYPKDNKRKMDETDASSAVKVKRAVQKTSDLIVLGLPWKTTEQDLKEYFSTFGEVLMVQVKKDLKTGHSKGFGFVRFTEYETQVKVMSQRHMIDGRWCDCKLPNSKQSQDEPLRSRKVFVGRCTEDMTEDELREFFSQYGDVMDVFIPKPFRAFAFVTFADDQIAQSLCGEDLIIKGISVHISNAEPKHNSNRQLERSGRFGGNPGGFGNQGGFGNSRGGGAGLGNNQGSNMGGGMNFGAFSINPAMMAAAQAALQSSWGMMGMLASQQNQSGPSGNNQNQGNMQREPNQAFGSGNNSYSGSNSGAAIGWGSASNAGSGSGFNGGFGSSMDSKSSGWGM

Binder | binding signal
B1 | 0.622 R (bound/input frequency ratio)
B2 | 0.27 R (bound/input frequency ratio)
B3 | 0.504 R (bound/input frequency ratio)
B4 | 0.383 R (bound/input frequency ratio)
B5 | 0.301 R (bound/input frequency ratio)
B6 | 3.59 R (bound/input frequency ratio)
B7 | 7.28 R (bound/input frequency ratio)
B8 | 6.95 R (bound/input frequency ratio)
B9 | 3.47 R (bound/input frequency ratio)
B10 | 8.94 R (bound/input frequency ratio)
B11 | 7.38 R (bound/input frequency ratio)
B12 | 5.26 R (bound/input frequency ratio)
B13 | 5.67 R (bound/input frequency ratio)
B14 | 2.58 R (bound/input frequency ratio)
B15 | 4.63 R (bound/input frequency ratio)
B16 | 3.2 R (bound/input frequency ratio)
B17 | 4.19 R (bound/input frequency ratio)
